Data as given in the supplement of paper PMC6555819.

What was measured:
Experiment in all cases: PBM binding z-score (relative to random genomic background probes); higher = stronger binding; sequences stand for … in GC…GCGATTGACAGCGTAGAATGAAGG
[1] = tested on: FXR:RXRa (NR concentration 270 nM, RXRa partner concentration 90 nM)
Summary of the method: (§1)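 Ligand-free nuclear receptor dimers were applied to custom Agilent 4×180K protein-binding microarrays whose double-stranded probes carried direct-repeat seeds, single-nucleotide variants, half-site ablations and random human genomic background sequences in 34-nt variable regions. Incubation lasted 1 h. Binding z-scores were computed against the random background probes from regression-normalized fluorescence.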

[2] = tested on: LXRa:RXRa (NR concentration 270 nM, RXRa partner concentration 90 nM)
Summary of the method: as §1

[3] = tested on: LXRa homodimer (NR concentration 270 nM)
Summary of the method: as §1

[4] = tested on: LXRb homodimer (NR concentration 270 nM)
Summary of the method: as §1

[5] = tested on: PPARa:RXRa (NR concentration 270 nM, RXRa partner concentration 90 nM)
Summary of the method: as §1

[6] = tested on: PPARg:RXRa (NR concentration 180 nM, RXRa partner concentration 90 nM)
Summary of the method: as §1

[7] = tested on: PPARg:RXRa 270nM:90nM, anti-RXR (NR concentration 270 nM, RXRa partner concentration 90 nM)
Summary of the method: as §1

[8] = tested on: PPARg:RXRa 30nM:10nM, anti-RXR (NR concentration 30 nM, RXRa partner concentration 10 nM)
Summary of the method: as §1

[9] = tested on: PPARg:RXRa 90nM:30nM, anti-RXR (NR concentration 90 nM, RXRa partner concentration 30 nM)
Summary of the method: as §1

[10] = tested on: LXRb:RXRa (NR concentration 270 nM, RXRa partner concentration 90 nM)
Summary of the method: as §1

Sequence: CGTCCAAGGGCAATGCTAGGTCAGTGAAAGCATT
- PBM binding z-score [1]: 0.683
- PBM binding z-score [2]: 2.37
- PBM binding z-score [3]: 0.414
- PBM binding z-score [4]: -1.33
- PBM binding z-score [5]: 0.934
- PBM binding z-score [6]: -0.00472
- PBM binding z-score [7]: 0.084
- PBM binding z-score [8]: -0.775
- PBM binding z-score [9]: -0.291

Sequence: CCCAGTAGGTTACGAGGGGGCATTCAGTGCGAAT
- PBM binding z-score [1]: 2.52
- PBM binding z-score [2]: 7.2
- PBM binding z-score [3]: 1.48
- PBM binding z-score [10]: 6.4
- PBM binding z-score [6]: 3.75
- PBM binding z-score [7]: 4.46
- PBM binding z-score [8]: 1.62
- PBM binding z-score [9]: 3.59

Sequence: TCTAGTTGGTCAAAGGTCAAACACTCGAAATGCG
- PBM binding z-score [1]: 6.51
- PBM binding z-score [2]: 6.59
- PBM binding z-score [3]: 5.24
- PBM binding z-score [4]: 2.77
- PBM binding z-score [5]: 6.82
- PBM binding z-score [6]: 11.2
- PBM binding z-score [7]: 10.3
- PBM binding z-score [8]: 9.94
- PBM binding z-score [9]: 11

Sequence: CCTAGTTGGTCAAGGTCACGCACGCTATAGGTAC
- PBM binding z-score [1]: 4.95
- PBM binding z-score [2]: 4.55
- PBM binding z-score [3]: 2.22
- PBM binding z-score [4]: 0.524
- PBM binding z-score [5]: 4.31
- PBM binding z-score [6]: 3.69
- PBM binding z-score [7]: 4.15
- PBM binding z-score [8]: 1.96
- PBM binding z-score [9]: 3

Sequence: ATCGAAAGGTCGACGAGGTGAGAATACACCGTTT
- PBM binding z-score [1]: 5.1
- PBM binding z-score [2]: 3.9
- PBM binding z-score [3]: 0.0731
- PBM binding z-score [4]: 0.224
- PBM binding z-score [5]: 4.87
- PBM binding z-score [6]: 3.21
- PBM binding z-score [7]: 3.7
- PBM binding z-score [8]: 1.25
- PBM binding z-score [9]: 2.26

Sequence: ACTAGTTGGTCAGCTGGGGTCACACACAATTCGG
- PBM binding z-score [1]: 3.81
- PBM binding z-score [2]: 3.01
- PBM binding z-score [3]: 0.525
- PBM binding z-score [4]: 0.369
- PBM binding z-score [5]: 4.47
- PBM binding z-score [6]: 2.37
- PBM binding z-score [7]: 3.06
- PBM binding z-score [8]: 0.707
- PBM binding z-score [9]: 2.36

Sequence: AATACAGGGTGATCGTAGGCCAGAGTACGCACAG
- PBM binding z-score [1]: -0.0324
- PBM binding z-score [2]: 0.162
- PBM binding z-score [3]: -0.234
- PBM binding z-score [4]: -0.0404
- PBM binding z-score [5]: 0.576
- PBM binding z-score [6]: 1.2
- PBM binding z-score [7]: 0.407
- PBM binding z-score [8]: 0.131
- PBM binding z-score [9]: 0.149

Sequence: TGTCAAAGTTCTAAGGTAACGTAAGTATCCACAC
- PBM binding z-score [1]: 0.449
- PBM binding z-score [2]: 0.196
- PBM binding z-score [3]: -0.388
- PBM binding z-score [4]: -0.268
- PBM binding z-score [5]: 0.624
- PBM binding z-score [6]: 0.871
- PBM binding z-score [7]: 1.41
- PBM binding z-score [8]: 0.457
- PBM binding z-score [9]: 1.15

Sequence: TTACCAAGGTGAACTGAGGTCGTTGATCCAACTC
- PBM binding z-score [1]: 3.33
- PBM binding z-score [2]: 4.31
- PBM binding z-score [3]: 1.34
- PBM binding z-score [4]: -0.359
- PBM binding z-score [5]: 3.46
- PBM binding z-score [6]: 2.14
- PBM binding z-score [7]: 2.3
- PBM binding z-score [8]: 0.857
- PBM binding z-score [9]: 1.7

Sequence: CGTCAAAGTTAAAGGTAACGTAACAGAAAGCAGC
- PBM binding z-score [1]: 0.0396
- PBM binding z-score [2]: 0.253
- PBM binding z-score [3]: -0.0511
- PBM binding z-score [4]: -0.0705
- PBM binding z-score [5]: 1.46
- PBM binding z-score [6]: 1.59
- PBM binding z-score [7]: 2.59
- PBM binding z-score [8]: 0.527
- PBM binding z-score [9]: 1.65

Sequence: CCTACTGGGCCATTAAGAGGTCATTGATCATATG
- PBM binding z-score [1]: 2.62
- PBM binding z-score [2]: 4.19
- PBM binding z-score [3]: 6.58
- PBM binding z-score [4]: 0.0638
- PBM binding z-score [5]: 3.94
- PBM binding z-score [6]: 2.19
- PBM binding z-score [7]: 3.06
- PBM binding z-score [8]: 0.745
- PBM binding z-score [9]: 2

Sequence: CCTACTGGGCCACGAAAGGGCATTGATTCAGTGA
- PBM binding z-score [1]: -0.208
- PBM binding z-score [2]: 0.621
- PBM binding z-score [3]: -0.166
- PBM binding z-score [4]: -1.21
- PBM binding z-score [5]: 1.7
- PBM binding z-score [6]: 1.78
- PBM binding z-score [7]: 1.95
- PBM binding z-score [8]: 0.197
- PBM binding z-score [9]: 0.806

Sequence: TAGCCTAGGTCATGCGGGTCAGTATAGTGTCGGC
- PBM binding z-score [1]: 4.39
- PBM binding z-score [2]: 3.93
- PBM binding z-score [3]: 1.06
- PBM binding z-score [4]: 0.0417
- PBM binding z-score [5]: 4.05
- PBM binding z-score [6]: 2.77
- PBM binding z-score [7]: 3.43
- PBM binding z-score [8]: 0.354
- PBM binding z-score [9]: 2.32

Sequence: CCTACTGGGCCATTCAGAGGTCATCGATCATATG
- PBM binding z-score [1]: 2.91
- PBM binding z-score [2]: 4.22
- PBM binding z-score [3]: 6.05
- PBM binding z-score [4]: 0.293
- PBM binding z-score [5]: 4.19
- PBM binding z-score [6]: 2.51
- PBM binding z-score [7]: 3.01
- PBM binding z-score [8]: 1.49
- PBM binding z-score [9]: 2.37
